Screens (PubChem BioAssay)
An excerpt weighted towards active compounds, which were near 3.8% of everything screened.
hERG WT inh = KCNH2 (human, wildtype) channel inhibition; Q12809; U2OS, BacMam KCNH2, thallium flux FluxOr; active compounds read low; activity change, % at 1.84 µM; actives 0.37% (n = 340,000); AID 720551;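 active = maximum activity change below -70%; inconclusive = maximum activity change between -70% and -50%; inactive = maximum activity change above -50%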; note: % is set by controls: 0 for no effect and ±100 for the full control effect
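U2OS cells transduced with wild-type KCNH2 virus are loaded with FluxOr dye for 45 min, and thallium flux is measured in kinetic reads before and after stimulation buffer. Rate constants are normalized to DMSO controls.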
VDR inhibitor = vitamin D3 receptor (human) inhibition; P11473; VDR-SRC2-3 peptide fluorescence polarization, 2 h; Potency, µM, for inactives: max response, negative = inhibition, hits mostly inhibitors; actives 0.93% (n = 400,000); AID 504847; note: potency is the fitted concentration of half-maximal effect; % is set by controls: 0 for no effect and ±100 for the full control effect
Target sequence (P11473 whole entry, looked up): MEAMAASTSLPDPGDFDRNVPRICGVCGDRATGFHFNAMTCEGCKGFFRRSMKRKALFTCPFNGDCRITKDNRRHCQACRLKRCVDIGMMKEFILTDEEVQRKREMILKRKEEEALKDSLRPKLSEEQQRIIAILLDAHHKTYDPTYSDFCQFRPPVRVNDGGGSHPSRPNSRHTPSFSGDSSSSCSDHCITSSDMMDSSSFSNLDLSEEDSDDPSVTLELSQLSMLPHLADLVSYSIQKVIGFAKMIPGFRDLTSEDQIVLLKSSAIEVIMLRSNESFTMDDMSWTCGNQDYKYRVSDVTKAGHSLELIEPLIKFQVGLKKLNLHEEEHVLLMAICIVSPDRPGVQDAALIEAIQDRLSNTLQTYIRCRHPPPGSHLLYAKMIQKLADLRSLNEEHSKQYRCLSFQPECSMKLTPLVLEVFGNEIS
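Fluorescence polarization assay of small-molecule disruption of VDR binding to coregulator peptide SRC2-3. Compounds and controls pin-transferred, then read after 2 h incubation at ambient room temperature.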
CBFb RUNX1 block = blocks binding between human CBF-beta and RUNX1. Q01196+Q13951. AlphaScreen CBFb-His/RUNX1-biotin binding, biochemical. Potency, µM (titrated, usually from 59.8 µM), without a hit: at the top dose activity, negative = inhibition, actives largely listed as inhibitors. 230,000 tested, under 10 active. AID 1477; note: % of control where 0% means no effect
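Room-temperature protein-protein interaction test with 30 nM each of His-tagged CBF-beta and biotinylated RUNX1, 15 min with compound, then 90 min with nickel plus streptavidin beads. Signal read in AlphaScreen mode.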
PLK1 PBD inh = inhibitors of human PLK1 polo-box domain binding. Potency, µM, for inactives: max response, negative = inhibition, usual class: inhibitors. Plk1 PBD binding of FITC phosphopeptide, fluorescence polarization. AID 720504. actives 2.8% (n = 360,000). P53350; note: potency is the fitted concentration of half-maximal effect; series mostly up to about 57 µM; % is set by controls: 0 for no effect and ±100 for the full control effect; nearly all actives have a fitted effect of over 65% in size
MBNL1-CUG inh = blocks human MBNL1 binding to CUG repeat RNA | AID 2675 | TR-FRET MBNL1-His/biotin-(CUG)12 binding, 665/545 ratio | Potency, µM (top dose mostly 57.5 µM), for the others: at the top dose activity change, negative = inhibition, hits mostly inhibitors | actives 0.036% (n = 280,000) | Q9NR56; active = well fitted inhibition curve with a large enough effect in the signal ratio, with a control signal flat, not every such curve was filed as active; inconclusive = small, poorly fitted or top-dose-only effect, or effect the other way, or a change in a side signal; inactive = no such curve, though single readings can be large or run the other way; the % refers to the signal ratio; note: potency is the fitted concentration of half-maximal effect; % is set by controls: 0 for no effect and ±100 for the full control effect
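Ratiometric TR-FRET (665 over 545 nm, excitation 340 nm) tracks disruption of MBNL1-His/biotin-(CUG)12 complex after 60 min at room temperature, with compounds at 92 nM to 58 uM final.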
KCNH2 3.1 block = KCNH2 3.1 (human) potassium channel inhibition; actives 0.95% (n = 340,000); activity change, % (tested at about 1.8 µM); U2OS KCNH2 3.1, thallium flux FluxOr; active compounds read low;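 active = maximum activity change below -70%; inconclusive = maximum activity change from -70% to -50%; inactive = maximum activity change above -50%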;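 note: thallium influx rate constant from kinetic fluorescence after stimulation buffer; % is set by controls: 0 for no effect and ±100 for the full control effect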
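Steps: virus added to U2OS suspension (4 h, RT, dark); medium with 10% FBS added, cells plated, 37 C overnight; FluxOr/Red40 loading buffer 45 min RT; stimulation buffer, 2 min kinetic read; rate constant normalized.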
Numbers without * were called inactive. Unless noted, calls come from the whole dose curve; as a rule, active = well fitted curve in the direction sought with a large enough effect; inconclusive = small, poorly fitted or top-dose-only effect, or another doubt; inactive = no such curve, though single readings can be large; an effect the other way counts as inactive or inconclusive.

How did CCC(=O)N1CCc2cc(CNS(=O)(=O)c3ccc(C(C)C)cc3)ccc21 do in these assays?
VDR inhibitor: -17%

What do the screens show for `Cc1cc(C)c(NC(=O)Cn2c(=O)n(CCC(C)C)c(=O)c3cccnc32)c(C)c1`?
VDR inhibitor: 7%

Results for c1ccc(Oc2ccc(-c3ccnc4nc(N5CCOCC5)nn34)cc2)cc1 ?
hERG WT inh: -10; VDR inhibitor: -1%; CBFb RUNX1 block: 13%; PLK1 PBD inh: -20%; MBNL1-CUG inh: 17%; KCNH2 3.1 block: -118*

What do the screens show for `c1ccc(-c2n[nH]c3c2CCC3)cc1`?
hERG WT inh: 2; VDR inhibitor: -1%; CBFb RUNX1 block: 0%; PLK1 PBD inh: -1%; MBNL1-CUG inh: 3%; KCNH2 3.1 block: -18

How did Cc1sc(NCc2ccccc2)nc1-c1ccccc1 do in these assays?
VDR inhibitor: -17%

What do the screens show for `O=C(NN1C(=O)/C(=C/C=C/c2ccco2)SC1=S)c1ccncc1`?
hERG WT inh: -4; VDR inhibitor: 52%; PLK1 PBD inh: 4.7µM*; MBNL1-CUG inh: inconclusive; KCNH2 3.1 block: 9

How did CCN1C(=NCCOC)N[C@@H](CCc2ccccc2)[C@H](C(=O)OC)[C@H]1C do in these assays?
hERG WT inh: 2; VDR inhibitor: -9%; PLK1 PBD inh: -6%; MBNL1-CUG inh: -4%; KCNH2 3.1 block: -6

What do the screens show for `CCOC(=O)c1c(-c2ccc(F)cc2)csc1NC(=O)C1CCCO1` (stereo unspecified)?
hERG WT inh: 5; VDR inhibitor: inconclusive; CBFb RUNX1 block: 12%; PLK1 PBD inh: 27µM*; MBNL1-CUG inh: 0%; KCNH2 3.1 block: -5

What do the screens show for `N#Cc1ccc(-n2nccc2-c2cnc3n(c2=O)CCS3)cc1`?
hERG WT inh: -6; VDR inhibitor: inconclusive; CBFb RUNX1 block: 3%; PLK1 PBD inh: 27µM*; MBNL1-CUG inh: -4%; KCNH2 3.1 block: -8

Results for CN(C)c1ccc(CNC(=O)c2ccc(NC(=O)c3nsc4ccccc34)cc2)cc1 ?
VDR inhibitor: -2%

What do the screens show for `COc1ccc(Br)cc1CNc1ccc(O)cc1`?
hERG WT inh: 4; VDR inhibitor: 25µM*; CBFb RUNX1 block: inconclusive; PLK1 PBD inh: 30µM*; MBNL1-CUG inh: inconclusive; KCNH2 3.1 block: 12

Results for CC1(C)CC(=O)c2sc(NS(=O)(=O)Cc3ccccc3)nc2C1 ?
hERG WT inh: 2; VDR inhibitor: inconclusive; CBFb RUNX1 block: -3%; PLK1 PBD inh: 24µM*; MBNL1-CUG inh: -3%; KCNH2 3.1 block: -6

Results for COc1ccc(NC(=O)C2CCC(CNS(=O)(=O)c3csc(C(N)=O)c3)CC2)cc1 (stereo unspecified) ?
VDR inhibitor: 9%

How did COc1ccc(CN2CCCC(CO)(Cc3cccc(Cl)c3)C2)cc1OC (stereo unspecified) do in these assays?
hERG WT inh: 2; VDR inhibitor: -9%; PLK1 PBD inh: -3%; MBNL1-CUG inh: -12%; KCNH2 3.1 block: -17

How did O=C(O)c1cccc(-c2nnn(Cc3ccccc3Cl)n2)c1 do in these assays?
hERG WT inh: 0; VDR inhibitor: -25%; CBFb RUNX1 block: -1%; PLK1 PBD inh: 21µM*; MBNL1-CUG inh: inconclusive; KCNH2 3.1 block: -15

What do the screens show for `CC(=O)Oc1ccc2nc(-c3ccco3)oc(=O)c2c1`?
hERG WT inh: -7; VDR inhibitor: inconclusive; PLK1 PBD inh: 27µM*; MBNL1-CUG inh: -7%; KCNH2 3.1 block: 6

What do the screens show for `Oc1ccccc1CN1CCN(C(O)(c2ccccc2)c2ccccc2)CC1`?
hERG WT inh: 38; VDR inhibitor: inconclusive; PLK1 PBD inh: 1%; MBNL1-CUG inh: 9%; KCNH2 3.1 block: inconclusive

How did CCOC(=O)c1c(-c2ccc(C)cc2)csc1NC(=O)c1nc(SC(C)C)ncc1Cl do in these assays?
VDR inhibitor: -1%

How did Cc1cnc(NC(=O)Nc2ccc(OCc3ccccc3)cc2)c(Br)c1 do in these assays?
hERG WT inh: -3; VDR inhibitor: -22%; PLK1 PBD inh: 30µM*; MBNL1-CUG inh: -1%; KCNH2 3.1 block: -4

How did CC(=O)c1cccc(NC(=O)c2ccc3c(c2)N(Cc2ccc(C)cc2)CCS3)c1 do in these assays?
VDR inhibitor: -14%

How did COCCCNC(=O)C1CCN(C(=O)c2ccc(-n3ccc4ccccc43)s2)CC1 do in these assays?
VDR inhibitor: 9%

What do the screens show for `CCOC(=O)c1cccc(N)c1`?
VDR inhibitor: -3%

What do the screens show for `CSc1ccccc1NC(=O)CN1CCCCC1C` (stereo unspecified)?
hERG WT inh: 8; VDR inhibitor: -4%; CBFb RUNX1 block: 2%; PLK1 PBD inh: 21µM*; MBNL1-CUG inh: -4%; KCNH2 3.1 block: 13

How did CCCc1cc2c(-c3ccccc3)cc(=O)oc2cc1OCc1ccc(C(=O)O)o1 do in these assays?
hERG WT inh: -1; VDR inhibitor: -24%; CBFb RUNX1 block: -10%; PLK1 PBD inh: 24µM*; MBNL1-CUG inh: 4%; KCNH2 3.1 block: 0

Results for Cc1ccc(Cc2nc3ccccc3nc2SCC(=O)Nc2ccc3c(c2)OCO3)cc1 ?
VDR inhibitor: 12%

Results for CCc1ccc(OCCCSc2nc(-c3ccc(C(C)(C)C)cc3)nc3cc(=O)[nH]n23)cc1 ?
VDR inhibitor: 8%

How did Cn1c(-c2ccccc2)nc2cnccc21 do in these assays?
hERG WT inh: 4; VDR inhibitor: inconclusive; CBFb RUNX1 block: 8%; PLK1 PBD inh: 24µM*; MBNL1-CUG inh: 4%; KCNH2 3.1 block: -3

Results for CN(C)S(=O)(=O)c1cccc(NC(=O)COC(=O)/C=C/c2ccco2)c1 ?
hERG WT inh: 1; VDR inhibitor: inconclusive; CBFb RUNX1 block: -24%; PLK1 PBD inh: 30µM*; MBNL1-CUG inh: inconclusive; KCNH2 3.1 block: -16

What do the screens show for `Cc1c(O)ccc2c(CC(=O)N[C@@H](Cc3ccc(O)cc3)C(=O)O)cc(=O)oc12`?
hERG WT inh: -9; VDR inhibitor: 13%; PLK1 PBD inh: -18%; MBNL1-CUG inh: 6%; KCNH2 3.1 block: 13
